ROC1-CUL1 inh: blocks human RBX1-Cullin-1 di-ubiquitin formation. in vitro K48 di-Ub FRET, acceptor:donor ratio, 45 min. inhibition, % at 10 µM. 140,000 compounds, 0.6% hits. AID 1347404; in the data active = inhibition above about 25%
Target sequence (P62877 whole entry, looked up): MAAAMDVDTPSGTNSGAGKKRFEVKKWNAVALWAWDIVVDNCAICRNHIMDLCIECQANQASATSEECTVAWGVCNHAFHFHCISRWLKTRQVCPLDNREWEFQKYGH
Target sequence (Q13616 whole entry, looked up): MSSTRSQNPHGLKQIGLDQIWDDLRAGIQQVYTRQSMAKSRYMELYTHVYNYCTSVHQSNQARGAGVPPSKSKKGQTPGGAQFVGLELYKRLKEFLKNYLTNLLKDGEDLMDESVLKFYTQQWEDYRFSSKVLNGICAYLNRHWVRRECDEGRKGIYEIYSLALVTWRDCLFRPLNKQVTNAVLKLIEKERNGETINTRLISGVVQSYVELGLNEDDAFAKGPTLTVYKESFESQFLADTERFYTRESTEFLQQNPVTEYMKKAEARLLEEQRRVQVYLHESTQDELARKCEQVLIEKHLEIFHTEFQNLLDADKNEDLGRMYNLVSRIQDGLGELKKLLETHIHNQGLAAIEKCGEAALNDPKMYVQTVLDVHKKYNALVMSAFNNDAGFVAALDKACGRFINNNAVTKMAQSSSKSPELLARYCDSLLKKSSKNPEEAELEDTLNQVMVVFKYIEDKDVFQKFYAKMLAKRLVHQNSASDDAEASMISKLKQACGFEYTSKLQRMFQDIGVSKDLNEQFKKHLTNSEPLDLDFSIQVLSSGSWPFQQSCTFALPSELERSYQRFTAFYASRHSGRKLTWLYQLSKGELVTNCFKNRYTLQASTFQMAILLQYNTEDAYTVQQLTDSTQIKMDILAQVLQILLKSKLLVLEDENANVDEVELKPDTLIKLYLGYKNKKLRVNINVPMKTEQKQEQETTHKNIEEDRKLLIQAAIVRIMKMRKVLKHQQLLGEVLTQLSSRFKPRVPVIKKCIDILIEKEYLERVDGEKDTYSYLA
Large screens that a line does not name were inactive. Only a selection was taken, and hits are over-represented in it overall.

C=CCN1C(=O)/C(=C/c2cc(C)n(-c3cccc(C(=O)OC)c3C)c2C)C(=O)NC1=S	none
CCCCNC(=O)Cc1cccs1	none
Nc1c(C(=O)Nc2ccccc2F)sc2nc3c(cc12)CCCCC3	none
O=c1oc2c(cc(NS(=O)(=O)c3ccc4ccccc4c3)c3ccccc32)s1	none
O=c1[nH]cccc1I	ROC1-CUL1 inh 65.9
C/C(=N\NC(=O)c1n[nH]c2c1CCCC2)c1ccc(O)cc1	none
O=C(/C=C/c1ccc(Cl)c(Cl)c1)NCCC1=CCCCC1	none
CCN1C(=O)c2ccccc2Sc2ccc(NC(=O)Nc3ccc(Br)c(C)c3)cc21	none
O=C(/C=C\c1ccccc1)NC1CC(=O)N(c2ccccc2)C1 (configuration not stated)	none
Fc1cccc(Cl)c1Cn1cnc2ccccc21	none
COc1ccc2[nH]c(C)c(CCC(C)=O)c(=S)c2c1	none
O=C(COc1ccc(C2CCCCC2)cc1)Nc1ccccc1F	none
Cc1nn(-c2cc(Oc3ccccc3F)ncn2)c(N)c1C(N)=O	none
Fc1ccc(Cc2noc(-c3ccc(NCc4cccnc4)nc3)n2)cc1	none
CCOC(=O)c1c(-c2ccc(F)cc2)csc1NC(=O)CSc1nc2ccccc2c(=O)n1-c1ccccc1	none
Cc1ccn(CCC(=O)NCc2nc(NCc3cccc(C(F)(F)F)c3)c3ccccc3n2)n1	none
C#CCOc1ccc(/C=C/c2[nH]c(=O)[nH]c(=O)c2[N+](=O)[O-])cc1OC	none
COc1ccc2c(c1OC)-c1ccccc1C2	none
COc1ccc(NC(=O)CCNS(=O)(=O)c2ccc3c(c2)CCN3C(=O)C2CC2)cc1Cl	none
COc1ccc(/C=C2\N=C(c3ccccc3)OC2=O)cc1[N+](=O)[O-]	none
Cc1c(-c2nc(-c3ccccc3)no2)nnn1-c1cccc(C(F)(F)F)c1	none
O=C(Nc1ccc(Br)cc1)c1ccc(S(=O)(=O)N2CCOCC2)cc1	none
NC(=O)Cn1cc(/C=C2\SC(=Nc3ccccc3)N(C3CCCC3)C2=O)c2ccccc21	none
CC(=O)Oc1cccc(/C=C2/C(=O)NN(c3ccc(F)cc3)C2=O)c1	none
Cc1ccc(N2C(=O)/C(=C\c3ccc(-c4ccc(Cl)c(C(=O)O)c4)o3)C(=O)NC2=S)cc1	ROC1-CUL1 inh 63.4
O=C(O)c1cc2ccoc2cc(C(=O)O)c1=O	ROC1-CUL1 inh 100
c1cc(-c2cnccn2)cc(-c2ccn(CCCN3CCCCC3)n2)c1	none
Cc1ccc(C2C(C#N)C(=N)SC(=N)C2C#N)o1 (configuration not stated)	ROC1-CUL1 inh 40
NC(=O)c1cc(S(=O)(=O)NCC2CCC(C(=O)Nc3cccc(Cl)c3)CC2)cs1 (configuration not stated)	none
Nc1c(C(=O)Nc2ccccc2C(=O)O)sc2nc3c(cc12)CCCCCC3	none
CCCC1=NN(c2ccccc2)C2Oc3c(OC)cccc3C(c3cn(-c4ccccc4)nc3CCC)C12 (configuration not stated)	ROC1-CUL1 inh 55.9
Cc1cccc(N2C(=O)/C(=C/c3cc(C)n(-c4sc5c(c4C(=O)Nc4ccccc4)CCCC5)c3C)C(=O)NC2=S)c1	none
COC1=Nc2cccc3cccc(c23)N1C	none
CCOC(=O)N1CC=C2C(C#N)C(=N)C(C#N)(C#N)[C@H](c3cc(Br)ccc3OC)[C@H]2C1 (some centres not stated)	none
Cc1cccc(N2NC(=O)/C(=C\c3cccs3)C2=O)c1	none
CC(C)(C)c1ccc(/C=C/c2[nH]c(=O)[nH]c(=O)c2[N+](=O)[O-])cc1	ROC1-CUL1 inh 99
O=C(Nc1ccc(-c2cccc(F)c2)cc1)C1CCCN(C(=O)c2ccoc2)C1 (configuration not stated)	ROC1-CUL1 inh 92
O=C(O)c1cccc(-n2cccc2/C=C2\SC(=O)N(Cc3ccccc3F)C2=O)c1	none
CCOc1c(Br)cc(/C=C2/C(=O)N(c3cccc(C(=O)O)c3)N=C2C)cc1OC	ROC1-CUL1 inh 91
O=S(=O)(Nc1ccc(O)c(Sc2ncn[nH]2)c1)c1ccccc1	none
CCC(=O)Nc1nnc(SCC(=O)n2c3c(c4ccccc42)CCCC3)s1	none
CC1(C)OC2OC(C(O)c3cc(O)c4c(c3O)C(=O)c3ccccc3C4=O)C(C)(O)C2O1 (configuration not stated)	ROC1-CUL1 inh 65
Nc1c(C(=O)c2ccc(Cl)cc2Cl)sc2nc(-c3cccs3)ccc12	none
O=C1S/C(=C\c2cc(Cl)c(O)c(Cl)c2)C(=O)N1c1ccc(Cl)cc1	none
CCc1ccc(NC(=O)CC2C(=O)N(c3cccc(C)c3)C(=O)N2Cc2ccc(F)cc2)cc1 (configuration not stated)	none
O=C(NC1CCOC1=O)c1ccc2nc(C3CCCCC3)oc2c1 (configuration not stated)	none
COc1ccc(S(=O)(=O)Nc2cc(Sc3ncn[nH]3)c(O)c3ccccc23)cc1	ROC1-CUL1 inh 97
CCc1c(C)sc(NC(=O)C2CCCCC2C(=O)O)c1C(N)=O (configuration not stated)	none
COC(=O)c1c(-c2cccc(C)c2)csc1NC(=O)Cc1ccc(OC)c(OC)c1	none
CCOc1ccccc1NC(=O)Cn1c(=O)oc2ccccc21	none
O=C1NN(c2cccc(Cl)c2)C(=O)/C1=C/c1cccs1	none
CC1(N2CCCCC2)C(=O)c2ccccc2C1=O	none
NNS(=O)(=O)c1ccc2ccccc2c1	none
O=C(NCc1ccccc1Cl)c1ccc(NC(=O)c2nsc3ccccc23)cc1	none
COc1ccc(/C=C(/S)C(=O)O)cc1	ROC1-CUL1 inh 89
O=C1NC(=S)N(c2cccc(F)c2)C(=O)/C1=C/c1ccc(N2CCCC2)o1	ROC1-CUL1 inh 26.1
COc1cc(CC2(CCC(=O)NCCc3ccccc3OC)CCC(=O)N2)ccc1F (configuration not stated)	none
Cc1ccccc1N=C1S/C(=C\c2ccc(O)cc2O)C(=O)N1c1ccccc1C	none
Cc1ccc(-c2ccc(/C=C3/SC(=S)NC3=O)o2)c(Br)c1	ROC1-CUL1 inh 96
CCCOc1ccc(CN(C(=O)c2nc(SC(C)C)ncc2Cl)C2CCS(=O)(=O)C2)cc1 (configuration not stated)	none
CC(=O)C1=NC(=O)c2ccccc2C1O (configuration not stated)	ROC1-CUL1 inh 53
C=CCOc1ccc(/C=C2\C(=O)NN(c3ccc(Cl)cc3)C2=O)cc1OC	none
CC1=NN(c2nc(-c3ccc(Br)cc3)cs2)C(=O)C1N=Nc1ccc(Oc2ccccc2)cc1 (configuration not stated)	none
O=C1S/C(=C\c2ccccc2C(F)(F)F)C(=O)N1c1ccc(Cl)cc1	none
O=C1NN(c2cc(Cl)cc(Cl)c2)C(=O)/C1=C\c1ccc(F)cc1	ROC1-CUL1 inh 85
O=C(O)Cn1cc(/C=C2\SC(=Nc3ccccc3)N(c3ccccc3)C2=O)c2ccccc21	ROC1-CUL1 inh 96.6
COc1ccc(C(F)(F)F)cc1NC(=O)c1sc2nc(-c3ccncc3)ccc2c1N	none
COc1ccccc1N1CCN(C(CNC(=O)C(=O)NCCN(C)C)c2cccnc2)CC1 (configuration not stated)	none
COc1cc(/C=N/NC(=O)CSc2nnc(-c3ccc(C)cc3)n2C)ccc1O	ROC1-CUL1 inh 27.0
CCOc1cc(/C=C2/C(=O)NN(c3ccc(F)cc3)C2=O)ccc1OC(C)C	none
COc1ccccc1Nc1ccc([N+](=O)[O-])cn1	none
Cc1ccc(C)c(-c2[nH]c3c(c2-c2c(-n4cccc4)n(C)c(=O)n(C)c2=O)c(=O)n(C)c(=O)n3C)c1	none
O=C1NC(=O)N(c2ccccc2F)C(=O)/C1=C/c1cccn1-c1ccc(Br)cc1	none
Cc1ccc(NC(=O)Cn2c(=O)n(Cc3ccco3)c(=O)c3ccccc32)cc1	none
CCOc1cccc2c1Oc1nc(-c3ccccc3)nc(SCC(=O)Nc3ccc(F)cc3)c1C2	none
CNc1ncnc(Sc2c(Br)c(=O)n(C)c(=O)n2C)c1N	ROC1-CUL1 inh 81
COc1ccccc1CNC(=O)CC(c1ccc(F)cc1)N1Cc2ccccc2C1=O (configuration not stated)	none
COc1c(C)c(C)c(OC)c2c1C(=O)c1ccccc1C2=O	none
O[C@H]1[C@H](N2CCN(C3CCCCC3)CC2)c2ccccc2C12CCNCC2	none
CN=C1CC=CC=C(/C(C)=N/Nc2ccccc2)C1=O	none
COc1ccccc1OCC(=O)Nc1c(C(=O)c2ccc(C)cc2)oc2ccccc12	none

High-throughput results: PubChem, Pan Lab, Icahn School of Medicine at Mount Sinai
